The record followed here is PubChem BioAssay (NCI).

The panel holds about 83,000 compounds, 20% with a hit somewhere; the sample as a whole holds those more often.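 The endpoint reported here, percent growth, reads 100 for growth as untreated, 0 for no net growth and -100 for all cells dead.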 Activity calls are given as the source filed them. The calls were made as follows: active = growth percent below 10; inactive = the rest.

The test system of this assay is HS 578T breast. In words: NCI-60 one-dose screen, 48 h (100 = growth as untreated, 0 = no growth, -100 = all killed). The note with it: 10 µM unless noted.
For the compound `COc1ccc(/C=C\c2nc3ccccc3s2)cc1OP(=O)(O)O`, the growth was 14.8% (inactive). `Cn1c2c(Cl)c(Cl)ccc2c2cc(N)[nH]c(=O)c21`: the growth was 51.5% (inactive). Take `O=C1Nc2c(ccc(Cl)c2Cl)/C1=C/c1ccccn1`: the growth was 63.9% (inactive). `O=C(N/N=C/c1ccc(O)c(O)c1)c1sc2ccccc2c1Cl`: the growth was 84.4% (inactive). Regarding `COc1ccccc1C(C[N+](=O)[O-])c1c(-c2ccccc2)[nH]c2cc(C)ccc12` (centres undefined), the growth is 83% (inactive). The same measure for `O=C1/C(=C/c2ccc(O)cc2)COc2ccc(-c3ccccc3)cc21`: 88.2% (inactive); for `Cc1cc2cc3cc(C)c(N)cc3[n+](C)c2cc1N`: 9.56% (active). Take `COc1ccc(-c2cnc(N)nc2-c2ccc(OC)cc2O)cc1`: the growth is 157% (inactive). On to `COc1cccc(/C=C2\COc3ccc(-c4ccccc4)cc3C2=O)c1`, for which the growth is -9.75% (active).

Regarding `c1ccc(-c2nn(-c3ccccc3)[n+](-c3ccccc3-c3ccccc3)n2)cc1`, the growth is 9.51% (active). `CCOC(=O)c1c(C)nc2c(c1N)C(=O)C(=O)N2Cc1ccc(C(F)(F)F)cc1`: the growth is 65.7% (inactive).

As to `COc1cc2nc(-c3ccc(C(F)(F)F)cc3)cc(OCCN3CCC(O)CC3)c2cc1OC`, the growth is 79.1% (inactive).

Consider `NC(=O)c1cccc(-n2ccc3cc(NC(=O)Nc4cc(C(F)(F)F)cc(C(F)(F)F)c4)ccc32)n1`, for which the growth was 38.6% (inactive).

For the compound `CN1CCN(CC#CCNC(=O)[C@]23CCC(C)(C)C[C@H]2C2=CC[C@@H]4[C@@]5(C)Cc6c([nH]c7ccccc67)C(C)(C)[C@@H]5CC[C@@]4(C)[C@]2(C)CC3)CC1`, the growth is 77.9% (inactive).
